Measurements reported in PubChem BioAssay AID1159580 (chemical genetic matrix, 2015).
The campaign covered roughly 5,500 compounds. About 2,000 (36%) were called active. Another 18% or so got no clear call; they are omitted. Rule as the data show it: active = normalized growth mostly below about 0.91 (no sharp cut-off); inconclusive = no clear call, values can overlap the other calls; inactive = mostly above about 0.92. The list shows a part of the results.

Assay: chemical genetic growth profiling, strain panel (AID 1159580);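 also: tested at 20 µM; growth read once vehicle control cultures reached saturation at 30 °C; 1 = growth at the plate median or of vehicle wells; lower values mean less growth of the strain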
Details: growth OD
[1] = S. cerevisiae deletion strains, locus YHR030C, strain SLT2, hits give low values
[2] = S. cerevisiae deletion strains, locus YJL187C, strain SWE1, hits give low values

Measured: normalized growth

O=C(O)CCCN1C(=O)c2cccc3cccc(c23)C1=O
inactive: S. cerevisiae deletion strains, locus YAL021C, strain ccr4, hits give low values 0.983 | S. cerevisiae deletion strains, locus YAL026C, strain drs2, hits give low values 1.02 | S. cerevisiae deletion strains, locus YAL030W, strain snc1, hits give low values 1.01 | S. cerevisiae deletion strains, locus YBL061C, strain skt5, hits give low values 1.01 | S. cerevisiae deletion strains, locus YBR009C, strain hhf1, hits give low values 1.02 | S. cerevisiae deletion strains, locus YBR023C, strain chs3, hits give low values 1.01 | S. cerevisiae deletion strains, locus YBR171W, strain sec66, hits give low values 1.01 | S. cerevisiae deletion strains, locus YBR231C, strain swc5, hits give low values 1.01 | S. cerevisiae deletion strains, locus YBR279W, strain paf1, hits give low values 1.01 | S. cerevisiae deletion strains, locus YCL011C, strain gbp2, hits give low values 1.02 | S. cerevisiae deletion strains, locus YCL016C, strain dcc1, hits give low values 1.02 | S. cerevisiae deletion strains, locus YCL061C, strain MRC1, hits give low values 1.02 | S. cerevisiae deletion strains, locus YCL069W, strain vba3, hits give low values 1.02 | S. cerevisiae deletion strains, locus YCR088W, strain abp1, hits give low values 1.02 | S. cerevisiae deletion strains, locus YDL005C, strain med2, hits give low values 1 | S. cerevisiae deletion strains, locus YDL040C, strain nat1, hits give low values 1 | S. cerevisiae deletion strains, locus YDR001C, strain nth1, hits give low values 1.01 | S. cerevisiae deletion strains, locus YDR069C, strain doa4, hits give low values 1.02 | S. cerevisiae deletion strains, locus YDR137W, strain rgp1, hits give low values 1.01 | S. cerevisiae deletion strains, locus YDR159W, strain sac3, hits give low values 1.01 | S. cerevisiae deletion strains, locus YDR195W, strain ref2 1.05 | S. cerevisiae deletion strains, locus YDR297W, strain sur2, hits give low values 1.01 | S. cerevisiae deletion strains, locus YDR334W, strain swr1, hits give low values 1.02 | S. cerevisiae deletion strains, locus YDR335W, strain msn5, hits give low values 1.01 | S. cerevisiae deletion strains, locus YDR392W, strain spt3, hits give low values 0.882 | S. cerevisiae deletion strains, locus YEL003W, strain gim4, hits give low values 1.01 | S. cerevisiae deletion strains, locus YEL037C, strain rad23, hits give low values 1.01 | S. cerevisiae deletion strains, locus YEL061C, strain CIN8 (second series), hits give low values 1.01 | S. cerevisiae deletion strains, locus YER015W, strain faa2, hits give low values 1.01 | S. cerevisiae deletion strains, locus YER016W, strain bim1, hits give low values 1.02 | S. cerevisiae deletion strains, locus YER111C, strain swi4, hits give low values 1.01 | S. cerevisiae deletion strains, locus YER155C, strain BEM2 (second series), hits give low values 1 | S. cerevisiae deletion strains, locus YFR010W, strain ubp6, hits give low values 1.01 | S. cerevisiae deletion strains, locus YGL167C, strain pmr1, hits give low values 1.01 | S. cerevisiae deletion strains, locus YGL173C, strain kem1, hits give low values 1.02 | S. cerevisiae deletion strains, locus YGL227W, strain vid30, hits give low values 1.02 | S. cerevisiae deletion strains, locus YGL240W, strain doc1, hits give low values 1 | S. cerevisiae deletion strains, locus YGL253W, strain hxk2, hits give low values 1.02 | S. cerevisiae deletion strains, locus YHR013C, strain ard1, hits give low values 0.97 | S. cerevisiae deletion strains, locus YHR027C, strain rpn1, hits give low values 1.02 | [1] 1 | S. cerevisiae deletion strains, locus YHR079C, strain IRE1, hits give low values 0.998 | S. cerevisiae deletion strains, locus YHR142W, strain chs7, hits give low values 0.991 | S. cerevisiae deletion strains, locus YJL092W, strain hpr5, hits give low values 1.01 | S. cerevisiae deletion strains, locus YJL095W, strain BCK1 (second series), hits give low values 1.01 | S. cerevisiae deletion strains, locus YJL095W, strain BCK1, hits give low values 0.998 | S. cerevisiae deletion strains, locus YJL115W, strain asf1, hits give low values 1.02 | S. cerevisiae deletion strains, locus YJL129C, strain trk1, hits give low values 1.02 | S. cerevisiae deletion strains, locus YJL154C, strain vps35, hits give low values 1.01 | S. cerevisiae deletion strains, locus YJL164C, strain tpk1, hits give low values 0.992 | S. cerevisiae deletion strains, locus YJL166W, strain qcr8, hits give low values 1.01 | [2] 1.01 | S. cerevisiae deletion strains, locus YJR066W, strain TOR1, hits give low values 0.963 | S. cerevisiae deletion strains, locus YKL160W, strain elf1, hits give low values 0.988 | S. cerevisiae deletion strains, locus YKR026C, strain gcn3, hits give low values 1.02 | S. cerevisiae deletion strains, locus YKR091W, strain srl3, hits give low values 1.01 | S. cerevisiae deletion strains, locus YLL001W, strain dnm1, hits give low values 1.03 | S. cerevisiae deletion strains, locus YLL026W, hits give low values 1.01 | S. cerevisiae deletion strains, locus YLL041C, strain sdh2, hits give low values 1.01 | S. cerevisiae deletion strains, locus YLR027C, strain aat2, hits give low values 1.01 | S. cerevisiae deletion strains, locus YLR113W, strain HOG1, hits give low values 1.03 | S. cerevisiae deletion strains, locus YLR221C, strain rsa3, hits give low values 0.996 | S. cerevisiae deletion strains, locus YLR258W, strain gsy2, hits give low values 1.02 | S. cerevisiae deletion strains, locus YLR262C, strain YPT6 (second series), hits give low values 0.983 | S. cerevisiae deletion strains, locus YLR320W, strain mms22, hits give low values 0.986 | S. cerevisiae deletion strains, locus YLR342W, strain FKS1, hits give low values 1.02 | S. cerevisiae deletion strains, locus YLR357W, strain rsc2, hits give low values 1.04 | S. cerevisiae deletion strains, locus YLR370C, strain arc18, hits give low values 1.02 | S. cerevisiae deletion strains, locus YLR384C, strain iki3, hits give low values 1.01 | S. cerevisiae deletion strains, locus YML120C, strain ndi1, hits give low values 1 | S. cerevisiae deletion strains, locus YMR058W, strain fet3, hits give low values 1.02 | S. cerevisiae deletion strains, locus YMR125W, strain sto1, hits give low values 1.03 | S. cerevisiae deletion strains, locus YMR129W, hits give low values 1.02 | S. cerevisiae deletion strains, locus YMR205C, strain PFK2, hits give low values 1.03 | S. cerevisiae deletion strains, locus YMR231W, strain pep5, hits give low values 1.01 | S. cerevisiae deletion strains, locus YNL071W, strain lat1, hits give low values 0.994 | S. cerevisiae deletion strains, locus YNL183C, strain NPR1, hits give low values 0.931 | S. cerevisiae deletion strains, locus YNL209W, strain ssb2, hits give low values 1.01 | S. cerevisiae deletion strains, locus YNL248C, strain rpa49, hits give low values 0.98 | S. cerevisiae deletion strains, locus YNL322C, strain KRE1 (second series), hits give low values 1.02 | S. cerevisiae deletion strains, locus YNR049C, strain mso1, hits give low values 1.01 | S. cerevisiae deletion strains, locus YOR001W, strain rrp6, hits give low values 0.976 | S. cerevisiae deletion strains, locus YOR070C, strain gyp1, hits give low values 1.01 | S. cerevisiae deletion strains, locus YOR080W, strain dia2, hits give low values 1.02 | S. cerevisiae deletion strains, locus YOR083W, strain WHI5, hits give low values 0.995 | S. cerevisiae deletion strains, locus YOR106W, strain vam3, hits give low values 1.01 | S. cerevisiae deletion strains, locus YOR231W, strain MKK1, hits give low values 1.02 | S. cerevisiae deletion strains, locus YOR265W, strain rbl2, hits give low values 1.01 | S. cerevisiae deletion strains, locus YOR270C, strain vph1, hits give low values 0.999 | S. cerevisiae deletion strains, locus YOR290C, strain snf2, hits give low values 1 | S. cerevisiae deletion strains, locus YPL051W, strain arl3, hits give low values 0.982 | S. cerevisiae deletion strains, locus YPL078C, strain atp4, hits give low values 0.997 | S. cerevisiae deletion strains, locus YPL106C, strain sse1, hits give low values 1.01 | S. cerevisiae deletion strains, locus YPL240C, strain hsp82, hits give low values 1.02 | S. cerevisiae deletion strains, locus YPL256C, strain CLN2, hits give low values 1.03

O=S(=O)(O)c1cccc2cccc(Cl)c12
inactive: S. cerevisiae deletion strains, locus YAL013W, strain DEP1, hits give low values 1.01 | S. cerevisiae deletion strains, locus YBR229C, strain ROT2, hits give low values 1.01 | S. cerevisiae deletion strains, locus YDL101C, strain DUN1, hits give low values 0.984 | S. cerevisiae deletion strains, locus YDR150W, strain NUM1, hits give low values 0.93 | S. cerevisiae deletion strains, locus YEL061C, strain CIN8, hits give low values 0.998 | S. cerevisiae deletion strains, locus YGR078C, strain PAC10, hits give low values 1 | [1] 0.985 | S. cerevisiae deletion strains, locus YHR087W, strain rtc3, hits give low values 1.06 | [2] 1 | S. cerevisiae deletion strains, locus YJR043C, strain POL32, hits give low values 0.993 | S. cerevisiae deletion strains, locus YJR075W, strain HOC1, hits give low values 0.999 | S. cerevisiae deletion strains, locus YLR039C, strain RIC1, hits give low values 0.996 | S. cerevisiae deletion strains, locus YLR058C, strain SHM2 (second series), hits give low values 1.01 | S. cerevisiae deletion strains, locus YLR085C, strain ARP6, hits give low values 1.03 | S. cerevisiae deletion strains, locus YLR262C, strain YPT6, hits give low values 1.01 | S. cerevisiae deletion strains, locus YML094W, strain GIM5, hits give low values 1.03 | S. cerevisiae deletion strains, locus YMR219W, strain ESC1, hits give low values 1.02 | S. cerevisiae deletion strains, locus YMR263W, strain SAP30, hits give low values 1.01 | S. cerevisiae deletion strains, locus YMR307W, strain GAS1, hits give low values 0.996 | S. cerevisiae deletion strains, locus YNL153C, strain GIM3, hits give low values 0.999 | S. cerevisiae deletion strains, locus YNL298W, strain CLA4 (second series), hits give low values 1.02 | S. cerevisiae deletion strains, locus YNL322C, strain KRE1, hits give low values 1 | S. cerevisiae deletion strains, locus YNR030W, strain Alg12, hits give low values 1.03 | S. cerevisiae deletion strains, locus YPL055C, strain LGE1, hits give low values 1.02 | S. cerevisiae deletion strains, locus YPL241C, strain CIN2, hits give low values 1.01 | S. cerevisiae deletion strains, locus YPR135W, strain CTF4, hits give low values 0.973 | S. cerevisiae strains, strain wild type, hits give low values 0.984
